Compound activity from PubChem BioAssay.
Sampled rows, rich in hits. Any-hit rate of the full collection: about 3.6%.
mHTT CaM bind = mutant huntingtin-calmodulin interaction inhibitors – biochemical, AlphaScreen, primary screen. AID 1671202, 2021. AlphaScreen His-mHTT/GST-CaM binding, luminescence. 190,000 tested, 3.6% active. P42858. inhibition, % at 15 µM;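 further: 0% = both proteins with DMSO and 100% = one protein alone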
Pf apPOL inh = Pf-apPOL inhibitors, biochemical, fluorescence; Recombinant Pf-apPOL, molecular beacon fluorescence, 1.5 h; inhibition, % at 10 µM; 210,000 tested, 0.25% active
* marks the source's active call; other numbers are inactive results; i = inactive; . = no result given; + = active, no number. No stated cut-off is given here; in the data, active means inhibition above about 50%; inactive means the rest.

SMILES	mHTT CaM bind	Pf apPOL inh
O=C(C1CCCCC1)N1CCN(c2nc(CN3CCCCCC3)cs2)CC1	96*	34
COCCNC(=O)c1cc2nc(-c3ccc(Br)cc3)cc(C(F)(F)F)n2n1	-4	7
CC1=NOC(=O)/C1=C/c1ccc(-c2ccc(Cl)cc2)o1	64*	-6
COc1ccc(OCC2(N)CC2)cc1	-2	.
Cc1cccc(C=C2Oc3cc(OC(=O)c4ccco4)ccc3C2=O)c1	16	-6
COc1cc(C=C2SC(=S)N(C(C(=O)O)C(C)C)C2=O)cc(OC)c1O (stereo not drawn)	61*	-23
NC(=O)CNc1n[nH]c(=O)[nH]c1=O	-9	.
CC(C)(C)c1ccc(O)c(N=C/C=C/c2ccc([N+](=O)[O-])cc2)c1	31	-5
COc1cccc2cc(C(=O)Nc3ccc(N4CCCN(C(=O)C5CC5)CC4)cc3)oc12	61*	4
Cc1ccccc1CNC(=O)C1(C)CCCN(S(=O)(=O)c2ccc(F)c(Cl)c2)C1 (stereo not drawn)	84*	-2
CCOc1ccc2c(=O)c(-c3ccccc3OC)coc2c1	2	-6
CCOc1cc(/C=C(\C#N)c2nc3ccc(C)cc3[nH]2)cc(I)c1O	80*	-1
CC(C)C[C@H]1COc2cccc(N3CCN(Cc4ccccc4F)CC3)c2S(=O)(=O)N1	80*	-3
COc1cccc(OCCSc2nc3ccccc3s2)c1	96*	-7
CC(C)CCNC(=O)C1(C)CCC(=O)N1CCCN1CCOCC1 (stereo not drawn)	-10	-5
O=[N+]([O-])c1ccccc1CN1CCC(O)CC1	-5	-8
Nc1ccc(-c2nc3c(Cl)cc(N)cc3[nH]2)cc1	40	0
COc1cc(OC)c2ccc(=O)oc2c1C(CC(=O)N1CCN(c2ccccc2)CC1)c1ccc2c(c1)OCO2 (stereo not drawn)	70*	-4
COc1ccc(-c2ccc([C@H]3[C@@H]4C=CCC[C@@]4(C)C(=O)N3Cc3ccccc3)c(F)c2)cc1OC	37	0
COc1ccc(N2CCN(CC(O)COc3c(OC)cccc3OC)CC2)cc1 (stereo not drawn)	7	-6
O=C(Nc1cccc(Cl)c1)c1ccc(F)c(S(=O)(=O)NCc2cccs2)c1	8	-6
Cc1ccccc1OCC(=O)N1CCN(C2=CC3=NCC(C)N3C=N2)CC1 (stereo not drawn)	100*	1
COCCNC(=O)CC1CCN(C(=O)c2[nH]c(C)c(C)c2C)CC1	4	1
COc1ccc(N2CC(c3nnc(NC(=O)c4ccc(C)cc4)o3)CC2=O)cc1 (stereo not drawn)	50*	-1
Cc1c(C)c(C(=O)NCc2ccc3c(c2)OCO3)n(Cc2ccc(F)cc2)c1C	-3	0
SMILES	mHTT CaM bind	Pf apPOL inh
Cc1ccc(Nc2c3c4c(cccc4n(C)c2=O)C(=O)c2ccccc2-3)cc1	36	-2
Cc1ccc(F)cc1NC(=O)C1CCCN(c2nnc3ccccn23)C1 (stereo not drawn)	0	-2
COc1cc(CNc2ccc(F)c(Cl)c2)cc([N+](=O)[O-])c1O	29	8
N#CC1=C(N)Oc2cc(N)ccc2C1c1cc(Br)cs1 (stereo not drawn)	13	-2
COCCn1cc2c3c(cccc31)CN(C(=O)COC)CC2	30	-1
O=C1/C(=C/c2c(Cl)ccc([N+](=O)[O-])c2Cl)Sc2ccccc21	67*	2
O=C(O)CN(C1CCCCC1)S(=O)(=O)c1ccc(Br)cc1	-2	68*
COc1ccc(/C=C2\C(=O)c3ccc(C(=O)O)cc3C2=O)cc1OC	3	-10
O=C(Cc1nc(-c2ccccn2)n[nH]1)NC1CCCC1	98*	-10
COc1cccc(/C=C2\N=C(c3cccc(OC)c3)OC2=O)c1	2	0
COc1ccc(C(NC(=O)c2cccc(OC)c2)c2cc(Cl)c3cccnc3c2O)cc1 (stereo not drawn)	28	-1
COc1cc(/C=C2\C(=O)ON=C2C)ccc1OCc1ccc(F)cc1	99*	-2
O=C1CC(c2cccs2)CC2=C1C(c1ccc(Cl)cc1)Nc1ccccc1N2 (stereo not drawn)	33	-21
COCCN=C1Nc2ccccc2NC12CCCN(C(=O)c1n[nH]c3ccccc13)C2 (stereo not drawn)	76*	-7
Cc1cccc(Nc2ccc(NCCNC(=O)c3ccccc3C(F)(F)F)nn2)n1	1	-8
CCCn1cnnc1C1CCCCN1S(=O)(=O)c1ccc(C#N)cc1 (stereo not drawn)	1	-2
Cc1ccc(CN2C(=O)CCc3c(C)nc(-c4ccccc4)nc32)o1	90*	20
CN(CC(=O)Nc1ccc(Cl)cc1)S(=O)(=O)c1ccc2[nH]c3c(c2c1)CCCC3	66*	1
CCOc1ccc(-n2nc3cc(C)c(NC(=O)c4ccco4)cc3n2)cc1	-1	3
Cc1ccc(-n2c(SC(C)c3ccccc3)nc3c(c2=O)SCC3)cc1 (stereo not drawn)	8	0
COc1ccc2c(c1)-c1ccccc1S(=O)(=O)N2S(=O)(=O)c1ccc([N+](=O)[O-])cc1	10	14
Cn1cc(CN2CCC(C(=O)NCc3ccco3)CC2)c2cc(Cl)ccc21	25	-3
O=C(Nc1cccc(-c2nc3ccccc3s2)c1)c1ccc(S(=O)(=O)N2CCOCC2)cc1	41	-1
OCCN(CCO)c1ncnc2sc3c(c12)CCCC3	6	4
COc1ccccc1C1CC(c2ccc(C)cc2C)=NN1C(=O)CN1CCOCC1 (stereo not drawn)	63*	-4
SMILES	mHTT CaM bind	Pf apPOL inh
CCOc1ccccc1C(=O)N1CCc2cc(OC)c(OC)cc2C1COc1ccccc1OC (stereo not drawn)	55*	-4
NC(=S)N/N=C/c1cc(Br)cc(Br)c1O	+	.
COc1cc([N+](=O)[O-])cc(C=Nc2cc(C)cc(C)c2O)c1O	28	0
CC1=C(C#N)C(c2ccc(-c3ccccc3C(F)(F)F)o2)C2=C(CC(C)(C)CC2=O)N1 (stereo not drawn)	.	-11
O=C(NC1(c2nc(-c3cccnc3)no2)CCCCC1)c1nccc2ccccc12	11	0
CCOc1ccc(S(=O)(=O)N=C(Nc2ccccn2)c2ccccc2)cc1	4	2
O=C(CCCCCN1C(=O)c2ccccc2C1=O)Nc1ccccc1Cl	7	1
COc1ccc(NS(=O)(=O)c2cccc(C(=O)Nc3ccc(C)cc3)c2)cc1	4	95*
Cc1nnc(SCC(=O)Nc2nc(-c3ccccc3)ns2)s1	2	1
CCC(C)NC(=O)C1CCN(c2nnc(-c3ccc(OC)cc3)o2)CC1 (stereo not drawn)	5	-3
OC(C#CC(O)(c1ccccc1)c1ccccc1)c1ccccc1F (stereo not drawn)	-5	88*
c1ccc2c3c([nH]c2c1)CN(Cc1ccc2c(c1)OCO2)CC3	29	-2
COc1cccc(CNC(=O)c2cccc(C3CCCN(C(=O)NC(C)C)C3)c2)c1 (stereo not drawn)	5	-4
COc1ccccc1N1C(=O)C2C(C1=O)C1(C)C=CC2(C)O1 (stereo not drawn)	0	3
CCNC(=O)CN1CCN(Cc2ccc3c(c2)OCO3)CC1	3	-3
COc1ccc(C(C#N)N2N=C(c3ccccc3)CC2c2ccccc2)cc1OC (stereo not drawn)	79*	-3
CCNC(=O)N1CCCC(c2cccc(C(=O)NCc3ccc(N(C)C)cc3)c2)C1 (stereo not drawn)	54*	-4
Cc1ccc2c(c1)N(S(=O)(=O)c1ccc3[nH]c4c(c3c1)CCCC4)CCO2	42	0
Cc1ccc2nc(NC(=O)C3CC(=O)N(CCc4c[nH]c5ccc(F)cc45)C3)sc2c1 (stereo not drawn)	91*	-1
